DAX1 inh-1 = DAX1 (NR0B1) inhibition, primary screen | HEK293T StAR-luciferase reporter, SF-1/DAX-1 repression relief | inhibition, % at 6.8 µM | hit rate 1.1% among 370,000 | AID 652010;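 active = inhibition above the mean over all tested compounds plus 3 SD, cut at about 3.6% in these data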;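 also: 0% = DAX-1 cells with DMSO and 100% = cells lacking DAX-1 with DMSO; higher inhibition means more luminescence from relief of DAX-1 repression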
hgDAF12 agonist = hgDAF-12 agonism, primary luciferase screen. HEK293 GAL4-hgDAF12 UAS-luciferase reporter, agonist luminescence; normalized to butyrate control. activation, % at 6.8 µM. hit rate 1.8% among 370,000;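 active = activation above a cutoff set at the mean of all screened compounds plus 3 SD, cut at about 10% in these data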;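 also: 0% = DMSO wells and 100% = sodium butyrate wells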
hcDAF-12 act = H. contortus DAF-12 activation, primary screen. HEK293 hcDAF-12 lit1-tk-luc reporter, luminescence; 0% DMSO, 100% Δ7-dafachronic acid. activation, % at 6.8 µM. hit rate 1.4% among 370,000;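 active = activation above the mean of all tested compounds plus 3 SD, cut at about 5.5% in these data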;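 also: 100% = response to 3 µM Δ7-dafachronic acid high control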
ssDAF-12 act = S. stercoralis DAF-12 activation, primary screen. HEK293 ssDAF-12/GRIP1 lit1-tk-luc reporter, luminescence; % of 3 µM dafachronic acid response. AID 652126. activation, % at 6.8 µM. hit rate 1% among 370,000;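 active = activation above the mean over all tested compounds plus 3 SD, cut at about 0.9% in these data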;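 also: 0% = DMSO-only wells and 100% = 3 µM delta7-dafachronic acid wells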
AHR activator = activators of human aryl hydrocarbon receptor. AID 2796. activation, % at 5 µM. hit rate 2.5% among 320,000. AHR-responsive luciferase reporter cells, luminescence; in the data active = activation above about 47%;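 also: 0% = vehicle wells and 100% = reference agonist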
Target sequence (P35869 whole entry, looked up): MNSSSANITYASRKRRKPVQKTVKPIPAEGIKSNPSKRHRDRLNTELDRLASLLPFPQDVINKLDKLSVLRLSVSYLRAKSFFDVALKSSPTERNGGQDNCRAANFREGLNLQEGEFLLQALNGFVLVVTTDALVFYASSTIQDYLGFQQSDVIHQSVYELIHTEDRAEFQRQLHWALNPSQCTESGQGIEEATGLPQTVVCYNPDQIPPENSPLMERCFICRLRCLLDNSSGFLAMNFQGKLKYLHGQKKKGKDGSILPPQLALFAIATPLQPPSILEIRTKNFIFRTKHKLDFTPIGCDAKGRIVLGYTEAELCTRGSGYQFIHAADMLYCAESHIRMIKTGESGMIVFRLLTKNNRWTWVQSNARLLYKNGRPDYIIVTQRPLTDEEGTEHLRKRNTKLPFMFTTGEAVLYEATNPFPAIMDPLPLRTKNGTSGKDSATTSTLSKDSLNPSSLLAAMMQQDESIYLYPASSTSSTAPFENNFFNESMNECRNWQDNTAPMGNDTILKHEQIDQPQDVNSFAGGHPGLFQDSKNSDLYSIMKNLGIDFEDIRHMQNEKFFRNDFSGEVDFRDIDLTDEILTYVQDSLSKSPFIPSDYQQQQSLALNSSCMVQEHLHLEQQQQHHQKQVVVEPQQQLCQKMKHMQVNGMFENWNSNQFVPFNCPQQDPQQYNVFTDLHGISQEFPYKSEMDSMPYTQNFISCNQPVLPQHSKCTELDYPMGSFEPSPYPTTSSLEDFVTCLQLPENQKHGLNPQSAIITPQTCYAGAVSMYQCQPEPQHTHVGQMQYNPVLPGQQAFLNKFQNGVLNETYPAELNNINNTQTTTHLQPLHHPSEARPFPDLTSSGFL
DAX1 inh-2 = NR0B1 (DAX1) inhibition; HEK293 Gal4-DAX1 luciferase reporter, luminescence; inhibition, % at 6.75 µM; hit rate 0.99% among 340,000; AID 504766;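 active = inhibition above the mean over all tested compounds plus 3 SD, cut at about 4.2% in these data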;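 also: 0% = DAX1-transfected cells with DMSO and 100% = empty-vector control cells with DMSO; inhibition shows as a rise in luminescence from relieved DAX1 repression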
AHR act confirm = human AHR activation, confirmation. shares compounds with AHR activator. human cells, AHR-responsive luciferase reporter, luminescence. activation, % at 9 µM. hit rate 87% among 2,300. AID 2845; in the data active = activation above about 49%;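 also: HepG2 hepatoma cells carrying a DRE-driven firefly luciferase reporter; 0% = vehicle wells and 100% = reference agonist wells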
PXR counter = counter-screen for AHR activators: human PXR activators; shares compounds with AHR activator; cell-based PXR reporter, luciferase luminescence; activation, % at 11.6 µM; hit rate 88% among 2,300; AID 434939; in the data active = activation above about 11%;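 also: human hepatoma DPX-2 cells expressing full-length human PXR; 0% = DMSO and 100% = reference agonist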
Starred values were filed as active, the others as inactive; x = no result given. This is a sample that favours compounds with a hit; in the whole collection about 5.7% have one here.

SMILES	DAX1 inh-1	hgDAF12 agonist	hcDAF-12 act	ssDAF-12 act	AHR activator	DAX1 inh-2	AHR act confirm	PXR counter
Cc1cc2n(n1)C(c1sccc1C)Nc1ccccc1-2 (centres undefined)	0	2	0	-1	13	0	x	x
COc1ccc(C)cc1NC(=O)CCCNC(=O)Cn1cnc2sc(C)c(C)c2c1=O	0	-3	0	-1	3	0	x	x
COc1cccc(NC(=S)Nc2cccc3ccccc23)c1	2	9	5	0	88*	1	26	105*
O=C(NC(Nc1nc2ccccc2s1)(C(F)(F)F)C(F)(F)F)c1ccccc1	2	7	1	0	7	-1	x	x
CCOC(=O)N1CCN(S(=O)(=O)N2CCCC(C(=O)NCc3ccc(OC)cc3)C2)CC1 (centres undefined)	0	-2	-4	-1	1	0	x	x
CCN1CCN(c2ccc(NC(=O)c3ccccc3F)cc2Cl)CC1	2	10	1	0	7	1	x	x
COCC(=O)N/N=C/c1ccc(Sc2nc3ccccc3s2)o1	0	3	2	0	86*	-2	81*	22*
COc1ccc(O)c(C(=O)c2cnn(C(=O)c3cccc(N(C)C)c3)c2)c1	1	10	4	0	13	0	x	x
C/C(=N\NC(=O)CSc1nc(C)cc(C)n1)c1cccs1	0	0	-3	-1	110*	-1	98*	50*
CSc1nsc(N/N=C/c2ccc3c(c2)OCO3)c1C#N	2	12*	3	0	117*	2	81*	27*
Cc1cc(C)n(-c2nc3ccccc3n3nnnc23)n1	0	1	-1	-1	12	-1	x	x
CCOc1ccc(NC(=O)c2oc3ccccc3c2NC(=O)CC)cc1	x	x	x	x	95*	x	58*	29*
CCOc1ccc(S(=O)(=O)N2Cc3ccccc3CC2C(=O)O)cc1 (centres undefined)	1	3	1	-1	1	0	x	x
Cc1nn(C(=O)C2CC2)c(C)c1Sc1ccc(Cl)cc1	1	1	1	-1	-1	2	x	x
CCOc1ccc(/C=N/n2cc(-c3ccccc3)[nH]c2=S)cc1	-2	3	3	0	84*	1	108*	x
Cc1nnc(N2C(=O)c3cccc4c([N+](=O)[O-])ccc(c34)C2=O)s1	0	-4	0	-1	87*	-1	100*	x
CC1CCC2(CC1)CCN(CCCOC(=O)Nc1ccc3c(c1)OCO3)C2=O (centres undefined)	-1	0	-1	-1	x	x	x	x
Oc1ccc(N=Nc2ccc(Br)cc2)c(O)c1	1	1	-1	-1	89*	3	61*	9
Cc1cccc(NC2=C(NCCO)C(=O)c3ccccc3C2=O)c1	0	2	3	0	113*	-2	77*	65*
CCOc1ccc(-n2nnnc2SCC(=O)NNC(=O)c2ccco2)cc1	0	0	0	0	1	2	x	x
Cc1cc(C)c2c(c1)SC1=NC(c3ccccc3)(C(F)(F)F)NC(=O)N12 (centres undefined)	0	3	1	0	91*	0	66*	21*
O=C(COC(=O)/C=C/c1ccccc1)NCc1ccccc1Cl	-1	0	0	-1	3	1	x	x
CCOc1ccc(N=C2SC(C(=O)Nc3ccccc3C#N)C(N)=C2C(=O)Nc2ccc(Cl)cc2)cc1 (centres undefined)	0	-1	1	-1	86*	0	71*	5
Cc1cccc(NC(=O)CSc2nc(=O)n3ccccc3n2)c1C	-1	0	1	-1	-2	1	x	x
Cc1cc(C)n2ncc(-c3cccc(Br)c3)c2n1	0	3	0	-1	88*	3	120*	24*
SMILES	DAX1 inh-1	hgDAF12 agonist	hcDAF-12 act	ssDAF-12 act	AHR activator	DAX1 inh-2	AHR act confirm	PXR counter
Cc1cccc2cc3c(N)c(C(=O)N4CCOCC4)sc3nc12	0	4	1	-1	81*	0	78*	x
COc1ccccc1NC(=O)Nc1cccc(NC(C)=O)c1	0	-3	-2	-2	6	0	x	x
COc1cccc(NC(=O)/C=C/c2ccc([N+](=O)[O-])cc2)c1	1	2	5	0	88*	0	91*	25*
COc1ccc(/C=N\NC(=O)c2ccccc2F)cc1COc1ccc(F)cc1	-2	1	-1	-1	31	1	x	x
O=C1CC(C(=O)Nc2ccc(Cl)cc2)S/C(=N\N=C\c2ccco2)N1 (centres undefined)	0	1	2	-1	3	-1	x	x
CCc1ccc(S(=O)(=O)/N=C2\C=CC(=O)c3ccccc32)cc1	x	x	x	x	112*	x	93*	164*
C=CCNc1ncnc2c1[nH]c1ccc(Cl)cc12	-2	2	-3	-1	110*	-4	113*	44*
O=C(OCn1ncc(Br)c(Br)c1=O)c1c(F)cccc1F	x	x	x	x	14	x	x	x
O=C(Cc1coc2ccc3ccccc3c12)Nc1nccs1	-2	-2	0	-1	79*	1	93*	22*
Cc1[nH]c2ccccc2c1C(=O)CSc1ccccc1	1	8	3	-1	101*	0	93*	72*
Nc1nc(-c2ccccc2)c(N=Nc2ccc(Cl)cc2)s1	0	0	3	1.2*	120*	-1	88*	14*
O=C(COC(=O)[C@@H]1CC(O)CN1S(=O)(=O)c1ccc([N+](=O)[O-])cc1)NC12CC3CC(CC(C3)C1)C2 (some centres undefined)	-1	2	1	-2	1	-1	x	x
N#Cc1c2ccc([N+](=O)[O-])cc2[n+]([O-])n1-c1ccccc1	-7	-5	0	1	200*	-2	253*	19*
CCCCNC(=O)c1sc2ncnc(N3CCc4ccccc4C3)c2c1C	1	-3	-1	-2	99*	0	102*	24*
CC(=O)Nc1ccc(NC(=O)C2CCCN2C(=O)Nc2ccccc2[N+](=O)[O-])cc1 (centres undefined)	0	-2	-2	-1	-1	0	x	x
CCOC(=O)c1c(C)[nH]c(C)c1C(=O)CSc1nc(N)cc(=O)[nH]1	0	0	-1	-2	7	-1	x	x
COc1ccc(-n2nc3ccccc3n2)cc1	0	4	2	0	17	1	x	x
COc1cccc(CNC(=O)CSC(=S)N2CCCC2)c1	-1	0	1	-1	-1	2	x	x
C#CCOCCOCCOCCNc1nc(N2CCN(C(=O)Cn3cc(CCCN=C(N)N)nn3)CC2)nc(N2CCN(C(=O)[C@H](CCCCN)n3cc(CCC(=O)O)nn3)CC2)n1	0	1	0	-1	-4	0	x	x

Screens (PubChem BioAssay)
